According to PubChem BioAssay (NCI):
The panel holds about 83,000 compounds, 20% with a hit somewhere; the sample as a whole holds those more often.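 96-well plates, one dose, 48 hours. Percent growth reported; active if below 10.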 Activity calls are given as the source filed them.

What follows are compounds tested on MDA-MB-468 breast (assay: NCI-60 one-dose screen, 48 h (100 = growth as untreated, 0 = no growth, -100 = all killed)). Details: 10 µM unless noted.

Compound | growth
O=C1c2cccc3cc([N+](=O)[O-])cc(c23)C(=O)N1CCN1CCCC1 | -53.4% (active)
Cc1ccc(OCCCCCCNCCO)c(C)c1 | -15.9% (active)
COC(=O)[C@H]1CCCN1C(=O)[C@H]1CCCN1C(=O)[C@H](Cc1c[nH]c2ccccc12)NC(=S)Nc1cc(C(F)(F)F)cc(C(F)(F)F)c1 | 61% (inactive)
CCCC1Cc2cc(-n3nc(C)c4c3CC(C)(C)CC4=O)cc(NC3CCC(O)CC3)c2C(=O)N1 (stereo not given) | -8.54% (active)
COC(=O)c1nc(-c2ccccc2)oc1S(=O)(=O)n1nc(-c2ccccc2)cc1N | 74.6% (inactive)
COc1ccc2c(c1)C(=O)CC(c1ccccc1OC)O2 (stereo not given) | 92.2% (inactive)
Cc1ccc(C2=NNC(c3sc(Cl)nc3Cl)C2)cc1 (stereo not given) | 93.5% (inactive)
CCCN1CN2C(=O)N3CN(CCC)CN4C(=S)N(C1)C2C34 (stereo not given) | 107% (inactive)
CCOC(=O)/C=C1\S/C(=N\Nc2cc(=O)[nH]c3ccc(Cl)cc23)N(c2ccccc2)C1=O | 80.8% (inactive)
COc1cc2oc(-c3cccc(NC(=O)c4ccc5c(c4)OCO5)c3)cc(=O)c2c(OC)c1OC | 75.5% (inactive)
OC(c1ccccc1)C(NCc1ccccc1)c1ccccc1 (stereo not given) | 95.4% (inactive)
O=C1OCC2=C1C(c1ccc(Cl)c(Cl)c1)c1cc3c(cc1N2CCO)CCC3 (stereo not given) | 22.9% (inactive)
CN1CCN(c2ccc3nc4c(nc3c2C(F)(F)F)C(=O)c2ncccc2C4=O)CC1 | -62.4% (active)
CN(C)c1ccc(C2C(C#N)=C(/N=C/c3ccccc3)Oc3c2ccc2ccccc32)cc1 (stereo not given) | 86.3% (inactive)
O=C(Nc1cccnc1Nc1ccc(Cl)cc1)c1cn(Cc2cccc(Oc3ccccc3)c2)nn1 | 63.3% (inactive)
CC1=C(C)C(=O)OC([C@](C)(O)[C@]2(O)CC[C@@]3(O)[C@@H]4C[C@H]5O[C@]56CC=CC(=O)[C@]6(C)[C@H]4CC[C@]23COC(=O)c2ccc(C)o2)C1 (stereo not given in full) | -55.6% (active)
O=S(=O)(NCCCNc1nccc(-c2[nH]c(-c3ccccc3)nc2-c2ccc(F)c(O)c2)n1)c1ccccc1 | 88.3% (inactive)
COc1ncc(-c2ccc3ncnc(Nc4cccc(Cl)c4)c3c2)cc1NS(=O)(=O)CCN1CCOCC1 | -52.8% (active)
COc1cccc(CCN2C(=O)CCC3=C2CCC3=O)c1 | 103% (inactive)
CCC(C)[C@H](NC(=O)Nc1cc(C(F)(F)F)cc(C(F)(F)F)c1)C(=O)N[C@@H](Cc1cn(C)cn1)C(=O)OC (stereo not given in full) | -74.1% [100 µM] (active)
COc1cc2nnn3c4ncccc4c(N=O)c3c2cc1OC | -50.9% (active)
N[C@@H](Cc1ccccc1)[C@@H](O)C(=O)NCc1ccc(F)cc1 | 114% (inactive)
CCOC(=O)c1ccc[nH]1 | 100% (inactive)
COc1c(CCC[P+](c2ccccc2)(c2ccccc2)c2ccccc2)cc2c(c1OC)OCO2 | -28% (active)
Cc1cc(NCc2cc(Nc3ccnc4cc(Cl)ccc34)ccc2F)nc(N2CCCC2)n1 | -35.4% (active)
